# Screens deposited in PubChem BioAssay by several laboratories.
# Hits are enriched below; roughly 27% of the tested compounds scored in any of these assays.
# sEH act: increases human soluble epoxide hydrolase activity; purified human sEH enzymatic activity, activator screen; activation, % at 2 µM; hit rate 0.04% among 91,000; AID 717; in the data active = activation above about 37%
# Target sequence (P34913 whole entry, looked up): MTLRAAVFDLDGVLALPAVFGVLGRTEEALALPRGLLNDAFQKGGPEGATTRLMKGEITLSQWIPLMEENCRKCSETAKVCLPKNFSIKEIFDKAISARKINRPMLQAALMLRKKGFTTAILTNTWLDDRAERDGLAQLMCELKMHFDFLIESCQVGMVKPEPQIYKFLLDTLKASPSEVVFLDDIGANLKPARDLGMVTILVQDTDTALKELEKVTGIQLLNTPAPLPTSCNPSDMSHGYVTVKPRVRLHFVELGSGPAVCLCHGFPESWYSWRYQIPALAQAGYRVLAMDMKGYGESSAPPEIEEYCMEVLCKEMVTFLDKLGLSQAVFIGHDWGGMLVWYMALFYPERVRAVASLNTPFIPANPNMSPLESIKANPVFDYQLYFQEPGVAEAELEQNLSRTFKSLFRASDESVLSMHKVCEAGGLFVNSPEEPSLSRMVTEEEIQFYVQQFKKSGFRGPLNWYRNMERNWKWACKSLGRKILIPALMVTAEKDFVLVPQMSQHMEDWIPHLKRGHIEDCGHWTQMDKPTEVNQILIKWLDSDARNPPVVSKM
# CYP2C19 act: increases human CYP2C19 enzyme activity | P33261 | recombinant CYP2C19, luciferin-H EGE luminescence; active compounds read high; 0 = fully inhibited enzyme, 1 = untreated enzyme | activation factor at 5 µM | 96,000 tested, under 10 active | AID 1025;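 active = activation factor of at least 2 at 5 µM in the primary screen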;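 also: 0 = wells with 2.5 mM tranylcypromine and 1 = vehicle-only wells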
# CYP2C9 inhib: human CYP2C9 inhibition | P11712 | inhibition, % at 5 µM | CYP2C9 Supersomes, luciferin-H conversion, luminescence | AID 777 | hit rate 20% among 96,000;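 active = blocking of liver enzyme CYP2C9 beyond about 50% at 5 µM, limit read from the data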
# CYP2C9 act: CYP2C9 (human) activation; AID 1024; recombinant CYP2C9, luciferin-H conversion, luminescence; active compounds read high; factor 1 = untreated enzyme, 0 = blocked; activation factor at 5 µM; hit rate 1.4% among 96,000; P11712;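 active = activation factor of 2 or more for CYP2C9 at a 5 µM dose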;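 also: 0 = sulfaphenazole-blocked wells and 1 = vehicle-only wells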
# CYP2C19 inhib: inhibitors of human CYP2C19; AID 778; inhibition, % at 5 µM; hit rate 21% among 96,000; CYP2C19 Supersomes, luciferin-H EGE luminescence, 30 min;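 active = CYP2C19 inhibition above a set limit at 5 µM in the primary screen, cut at about 50% in these data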;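 also: plate controls were negative control wells for no effect and 2.5 mM tranylcypromine positive control for full effect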
# sEH inhibitor: inhibitors of human soluble epoxide hydrolase | AID 707 | inhibition, % at 2 µM | hit rate 0.34% among 91,000 | recombinant human sEH enzymatic activity assay | P34913; in the data active = inhibition above about 80%
# Active calls of the source: *; . = no result shown.
SMILES,sEH act,CYP2C19 act,CYP2C9 inhib,CYP2C9 act,CYP2C19 inhib,sEH inhibitor
CCOC(=O)C1CCCN(C(=O)c2cn(CC)c3ccc(S(=O)(=O)N4CCCC4)cc3c2=O)C1 (stereo not given),-23,1,11,0.9,5,23
Cc1nc2ccccn2c1-c1csc(NCc2ccco2)n1,-5,0.3,59*,0.4,72*,8
CC(=O)Nc1ccc(Oc2ncccn2)c(Cl)c1,-6,0.9,-4,1,11,5
CS(=O)(=O)NCc1nnc(SCC(=O)NC2CCCCC2)n1-c1ccc(F)cc1,2,1,-2,1,-4,-2
CN1CCN(C(=O)CN(c2cc(C(F)(F)F)ccc2Cl)S(C)(=O)=O)CC1,-16,0.7,0,1,28,14
CCOC(=O)c1c(-c2cccc([N+](=O)[O-])c2)csc1NC(=O)C1CC1,-15,0.7,76*,0.2,27,17
O=C(C1CCN(S(=O)(=O)c2cnc[nH]2)CC1)N1CCn2c1nc1ccccc12,10,0.4,64*,0.4,60*,-13
COc1ccc(C2=CC(c3ccc(Cl)cc3)n3cnnc3N2)cc1OC (stereo not given),.,0.7,40,0.6,25,.
COc1cc(OC)nc(NC(=O)NS(=O)(=O)c2ccc(OC(F)(F)F)cc2)n1,8,0.9,8,0.9,8,-8
CC(CC1C(C#N)=C(N)OC2=C1C(=O)CCC2)c1ccccc1 (stereo not given),-9,0.1,88*,0.1,93*,8
Cc1noc(C)c1COC(=O)Cc1ccc(Cl)cc1,-15,0.1,55*,0.4,92*,13
CC(=O)c1cccc(NS(=O)(=O)N2CCCCC2)c1,3,0.4,22,0.8,60*,0
COc1ccc(NC(=O)CSc2nnc(-c3ccco3)n2C)cc1,.,0.1,93*,0.1,92*,.
COc1ccc(Cn2c(N)c(C#N)c3nc4ccccc4nc32)cc1,-13,0.8,26,0.7,20,11
O=S(c1ccc2ccccc2c1)c1cnns1 (stereo not given),0,0.3,-3,1,75*,3
CCn1c(CCCNC(=O)c2cccs2)nc2ccccc21,-11,0.2,-59,1.6,76*,14
COC(=O)C(C)(C(=O)OC)c1ccccc1[N+](=O)[O-],-1,0.9,7,0.9,8,-1
COCCCNc1oc(-c2ccccc2OC)nc1C#N,4,0.9,2,1,13,0
Cc1ccc(S(=O)(=O)N(C)Cc2nc(-c3ccccn3)no2)cc1,-5,1.1,-1,1,-7,8
O=C(CN1C(=O)c2ccccc2C1=O)Nc1ccccc1C(=O)NC1CCCCCC1,-6,.,.,.,.,10
Nc1nonc1-c1noc(-c2ccccc2Br)n1,8,0.3,0,1,67*,-5
CCOc1cc(/C=N/O)cc(Cl)c1OC,-15,0.9,-8,1.1,6,14
O=C(NCc1ccco1)c1cnn2c1NC(c1ccccc1)CC2C(F)(F)F (stereo not given),2,0.5,83*,0.2,45,-1
CCC(C)c1ccc(Nc2ncccc2C#N)cc1 (stereo not given),7,0.9,24,0.8,8,-7
CCOc1ccc(NC(=O)C(C)O)c(NS(=O)(=O)c2ccc(CCNC(C)=O)cc2)c1 (stereo not given),10,0.8,7,0.9,16,-9
SMILES,sEH act,CYP2C19 act,CYP2C9 inhib,CYP2C9 act,CYP2C19 inhib,sEH inhibitor
Cc1cccc(NC(=S)NNC(=S)NCc2ccccc2)c1,17,0.9,60*,0.4,12,-17
COc1ccc(CC(=O)OCN2C(=O)c3ccccc3C2=O)cc1,.,0.5,-14,1.1,48,.
S=C1NC2=C(C(c3ccc(Br)cc3)N1)N1CCC2CC1 (stereo not given),33,0.9,2,1,12,-31
COc1ccc(C2C(C(N)=O)=C(C)Nc3ncnn32)cc1 (stereo not given),-7,1.1,-15,1.1,-11,6
COC(=O)C(NC(C)=O)(Nc1ccc(Br)cn1)C(F)(F)F (stereo not given),.,0.2,29,0.7,82*,.
CC/C(=C1/C(=O)CC(C)(C)C(C(=O)OC)C1=O)N1CCCC1 (stereo not given),.,1,6,0.9,4,.
O=C1c2ccccc2C(=O)N1CCSc1nncs1,.,0.9,8,0.9,10,.
N#C/C(=C\c1ccc(Cl)cc1Cl)c1n[nH]c(Cn2cncn2)n1,17,0.4,78*,0.2,61*,-15
Clc1ncn(C23CC4CC(CC(C4)C2)C3)n1,-5,0.9,1,1,14,5
Cc1c(C(=O)N2CCN(c3ccccn3)CC2)sc2ncnc(N3CCN(c4ccccc4)CC3)c12,4,.,.,.,.,-4
COC(=O)c1ccc(Cn2nc(C)cc2C)cc1,1,0.1,-4,1,93*,-2
CCCCNC(=O)C1CCCN1C(=O)NC1CCCCC1 (stereo not given),-30,.,.,.,.,33
COC(=O)c1cc(OC)c(OC)cc1NC(=O)c1ccc(C)o1,16,0.6,49,0.5,43,-16
O=C(CSc1ncc(-c2ccc(F)cc2)[nH]1)NCc1ccco1,-3,0.6,18,0.8,44,3
O=C(CSc1nnc(CN2CCOCC2)n1-c1ccccc1)Nc1ccc(Cl)cc1,14,.,.,.,.,-16
COc1ccc(NS(=O)(=O)c2ccc(-n3nnc4ccccc43)c([N+](=O)[O-])c2)cc1,-14,0.3,93*,0.1,74*,16
O=C(Cn1c(=O)[nH]c2ccsc2c1=O)N1CCN(c2ccc(F)cc2)CC1,-10,.,.,.,.,8
CCn1c(SCC(=O)Nc2ccc(S(=O)(=O)Nc3ccccn3)cc2)nnc1-c1ccncc1,9,0.4,95*,0,60*,-4
Cc1ccc(C(=O)N(c2ccccn2)C(C)c2ccco2)cc1 (stereo not given),9,0.2,29,0.7,80*,-10
Cc1cc(Nc2ccccc2N2CCOCC2)n2ncnc2n1,-15,1,16,0.8,4,14
N#CCCN(C(=O)Nc1ccccc1)c1ccccc1,-1,0.4,7,0.9,60*,5
Cc1cc(NC(=O)CN2CCCC2c2nc3ccccc3s2)no1 (stereo not given),.,0.8,24,0.8,20,.
CC(C)NC(=O)Cn1c(SCC(=O)N2c3ccccc3CC2C)nc2ccccc21 (stereo not given),0,0.4,91*,0.1,61*,1
CCCCC(=O)NC(N1CCCCC1)C(Cl)(Cl)Cl (stereo not given),6,0.4,18,0.8,59*,-3
CCC1CCCCN1C(=O)CSc1nnc(-c2ccc(Cl)cc2)o1 (stereo not given),9,0.2,33,0.7,82*,-8
